Results from PubChem BioAssay.
Calls of active or inactive are those of the source.

Legend:
[1] = system: Plasmodium falciparum Sir2 (PF13_0152, Sir2A); experiment: Plasmodium falciparum Sir2A binding compounds – biochemical, small-molecule microarray, 635 nm fluorescence, primary screen (AID 1098); conditions: fluorescence 635 nm, higher = more signal;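 note: score merges spot fluorescence intensity with its signal-to-noise ratio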
[2] = probe aDKK1 binding to arrayed compounds – biochemical, biotinylated probe, 635/667 nm fluorescence, primary screen (AID 1099); conditions: small-molecule microarray, higher = more signal;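 note: score merges 667nm spot fluorescence with signal to noise across triplicate slides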
[3] = probe aCHRDL2 binding to arrayed compounds – biochemical, biotinylated probe, 635/667 nm fluorescence, primary screen (AID 1100); conditions: small-molecule microarray, higher = more signal
[4] = change in splice reporter luminescence, either direction, cell-based, HEK293, spliceosome inhibition project, primary screen (AID 1101); conditions: HEK293 splicing luciferase reporter, 24 h, higher = more signal, called active from +8 up or from −8 down;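 note: HEK293 cells carrying a splicing-competent luciferase reporter gene; test concentration not given here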
[5] = target: Fibroblast growth factor 10 (Homo sapiens) (UniProt O15520); experiment: compounds binding fibroblast growth factor 10 – biochemical, small-molecule microarray, 635 nm fluorescence, primary screen (AID 1102); conditions: FGF10 binding, fluorescence 635 nm, higher = more signal
[6] = system: glycogen synthase kinase-3 (GSK3A per assay name; protocol says GSK3B); experiment: compounds binding glycogen synthase kinase-3 – biochemical, small-molecule microarray, 635 nm fluorescence, GSK3A, primary screen (AID 1103); conditions: fluorescence 635 nm, higher = more signal; note: the record names both GSK3A and GSK3B
[7] = target: Epidermal growth factor receptor (Homo sapiens) (UniProt P00533); experiment: compounds binding epidermal growth factor receptor – biochemical, small-molecule microarray, 635 nm fluorescence, primary screen (AID 1104); conditions: EGFR binding, higher = more signal;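 note: score merges 667 nm emission intensity with spot signal to noise over triplicate slides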
[8] = target: Follistatin-related protein 3 (Homo sapiens) (UniProt O95633); experiment: compounds binding follistatin-related protein 3 – biochemical, small-molecule microarray, 635 nm fluorescence, primary screen (AID 1105); conditions: FSTL3 binding, higher = more signal;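 note: score merges emission near 667 nm and signal to noise per printed spot across three slides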
[9] = target: Dickkopf-related protein 1 (Homo sapiens) (UniProt O94907); experiment: small molecules binding DKK1 protein – biochemical, small-molecule microarray, 635 nm fluorescence scan, primary screen (AID 1106); conditions: higher = more signal;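 note: score merges emission near 667 nm with signal to noise over three replicate slides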
[10] = system: Inhibin beta A chain (activin A); experiment: small molecules binding activin A – biochemical, small-molecule microarray, 635 nm fluorescence scan, primary screen (AID 1107); conditions: INHBA, higher = more signal;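 note: mouse activin A protein probed at 4.33 µg/mL on printed slides; score merges bound-protein fluorescence near 667 nm with spot signal-to-noise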
[11] = system: Human papillomavirus type 1a protein E7 (residues 44-93); experiment: small molecules binding HPV E7 44-93 – biochemical, small-molecule microarray, residues 44-93, 635 nm fluorescence, primary screen (AID 1108); conditions: fluorescence 635 nm, higher = more signal;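 note: E7 fragment applied at 1 µg/mL in TBST for 1 h at 4 C; score combines spot fluorescence with its signal to noise ratio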
[12] = hepatitis C replication reporter changes, two-sided – Huh7 cells, luciferase reporter, HCV replication inhibitor project, primary screen (AID 1109); conditions: Huh7 HCV replicon luciferase reporter, 48 h; higher = more signal;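 note: huh7 hepatoma cells harbouring a luciferase neomycin HCV replicon reporter; luciferase luminescence as measure of HCV replicon replication; test concentration not given here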
[13] = target: Left-right determination factor 2 (Homo sapiens) (UniProt O00292); experiment: small molecules binding LEFTY2 protein – biochemical, small-molecule microarray, 635 nm fluorescence scan, primary screen (AID 1110); conditions: higher = more signal
[14] = target: Calmodulin-1 (Homo sapiens) (UniProt P0DP23); experiment: small molecules binding calmodulin-1 with EGTA – biochemical, small-molecule microarray, Cy5-labelled CALM1, profiling panel (AID 1111); conditions: Cy5-CALM1 binding fluorescence, higher = more signal;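 note: labelled calmodulin applied in Tris saline Tween buffer holding calcium plus EGTA and DTT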
[15] = target: Calmodulin-1 (Homo sapiens) (UniProt P0DP23); experiment: small molecules binding Ca-loaded calmodulin-1 – biochemical, small-molecule microarray, Cy5-labelled CALM1, plus calcium, artefact control for SMM control-protein annotation, profiling panel (AID 1112); conditions: Cy5-CALM1 binding fluorescence, higher = more signal;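 note: score merges spot fluorescence with signal to noise from triplicate slides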
[16] = probe aWnt5a binding to arrayed compounds – biochemical, biotinylated probe, 635/667 nm fluorescence, primary screen (AID 1113); conditions: small-molecule microarray, higher = more signal;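 note: score merges 667 nm fluorescence intensity with signal-to-noise per printed feature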
[17] = probe aShh binding to arrayed compounds – biochemical, biotinylated probe, 635/667 nm fluorescence, primary screen (AID 1114); conditions: small-molecule microarray, higher = more signal;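 note: probe is biotin-labelled aShh protein from a stem cell growth factor screen; measures binding of labelled protein to compounds printed on the slide; score merges feature fluorescence at 667 nm with signal-to-noise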
[18] = probe aNog binding to arrayed compounds – biochemical, biotinylated probe, 635/667 nm fluorescence, primary screen (AID 1115); conditions: small-molecule microarray, higher = more signal;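 note: probe is biotinylated aNog protein used at 0.15 µg/mL for 1 h at 4 C; z-score combines 667 nm fluorescence of each spot with its signal to noise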
[19] = target: Torsin-1A-interacting protein 1 (Homo sapiens) (UniProt Q5JTV8); experiment: compound microarray binding of lysate hLAP1 – cell lysate, small-molecule microarray, COS7 lysate, 635/667 nm fluorescence, primary screen (AID 1116); conditions: 635 nm fluorescence, higher = more signal
[20] = target: Alpha-bungarotoxin (Bungarus multicinctus) (UniProt P60615); experiment: compounds binding labelled alpha-BTX control protein – biochemical, small-molecule microarray, Alexa647 label, 635/667 nm fluorescence, artefact control for SMM control protein annotation, profiling panel (AID 1117); conditions: alpha-BTX-A647 binding fluorescence, higher = more signal
Alpha-bungarotoxin (Bungarus multicinctus), sequence (P60615 whole entry, looked up): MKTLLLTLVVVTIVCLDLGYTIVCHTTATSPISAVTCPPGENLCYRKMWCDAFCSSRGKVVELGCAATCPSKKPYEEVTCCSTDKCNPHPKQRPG

Epidermal growth factor receptor (Homo sapiens), sequence (P00533 whole entry, looked up): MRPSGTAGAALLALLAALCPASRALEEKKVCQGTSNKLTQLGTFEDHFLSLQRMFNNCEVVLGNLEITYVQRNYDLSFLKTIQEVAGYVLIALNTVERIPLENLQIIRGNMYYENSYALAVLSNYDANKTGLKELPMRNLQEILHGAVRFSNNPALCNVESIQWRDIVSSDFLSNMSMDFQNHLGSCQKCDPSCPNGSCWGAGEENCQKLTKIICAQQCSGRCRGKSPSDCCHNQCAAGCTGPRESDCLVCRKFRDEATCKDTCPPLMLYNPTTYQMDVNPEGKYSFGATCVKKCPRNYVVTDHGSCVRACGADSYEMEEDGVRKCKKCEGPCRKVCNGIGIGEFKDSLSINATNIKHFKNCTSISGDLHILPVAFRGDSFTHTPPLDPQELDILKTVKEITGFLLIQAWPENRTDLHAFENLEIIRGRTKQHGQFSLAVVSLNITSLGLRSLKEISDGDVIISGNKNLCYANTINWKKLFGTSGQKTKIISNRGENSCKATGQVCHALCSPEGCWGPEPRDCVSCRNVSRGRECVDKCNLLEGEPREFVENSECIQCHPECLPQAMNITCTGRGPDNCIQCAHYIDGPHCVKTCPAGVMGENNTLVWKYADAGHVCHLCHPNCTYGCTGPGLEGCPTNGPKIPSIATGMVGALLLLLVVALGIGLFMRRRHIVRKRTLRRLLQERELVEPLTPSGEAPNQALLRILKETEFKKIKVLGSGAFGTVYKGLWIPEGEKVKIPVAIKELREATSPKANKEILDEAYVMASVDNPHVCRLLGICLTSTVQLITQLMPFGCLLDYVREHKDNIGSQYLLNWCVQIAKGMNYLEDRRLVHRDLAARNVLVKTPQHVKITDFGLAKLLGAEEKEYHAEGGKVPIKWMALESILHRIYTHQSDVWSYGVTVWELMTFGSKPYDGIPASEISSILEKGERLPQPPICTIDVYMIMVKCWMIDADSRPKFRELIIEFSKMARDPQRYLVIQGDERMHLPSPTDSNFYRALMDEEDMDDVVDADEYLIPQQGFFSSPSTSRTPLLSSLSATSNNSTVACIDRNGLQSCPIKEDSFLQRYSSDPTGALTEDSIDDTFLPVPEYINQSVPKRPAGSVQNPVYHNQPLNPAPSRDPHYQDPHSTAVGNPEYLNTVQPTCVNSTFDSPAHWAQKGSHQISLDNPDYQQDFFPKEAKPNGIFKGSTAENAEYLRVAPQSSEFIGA
Torsin-1A-interacting protein 1 (Homo sapiens), sequence (Q5JTV8 whole entry, looked up): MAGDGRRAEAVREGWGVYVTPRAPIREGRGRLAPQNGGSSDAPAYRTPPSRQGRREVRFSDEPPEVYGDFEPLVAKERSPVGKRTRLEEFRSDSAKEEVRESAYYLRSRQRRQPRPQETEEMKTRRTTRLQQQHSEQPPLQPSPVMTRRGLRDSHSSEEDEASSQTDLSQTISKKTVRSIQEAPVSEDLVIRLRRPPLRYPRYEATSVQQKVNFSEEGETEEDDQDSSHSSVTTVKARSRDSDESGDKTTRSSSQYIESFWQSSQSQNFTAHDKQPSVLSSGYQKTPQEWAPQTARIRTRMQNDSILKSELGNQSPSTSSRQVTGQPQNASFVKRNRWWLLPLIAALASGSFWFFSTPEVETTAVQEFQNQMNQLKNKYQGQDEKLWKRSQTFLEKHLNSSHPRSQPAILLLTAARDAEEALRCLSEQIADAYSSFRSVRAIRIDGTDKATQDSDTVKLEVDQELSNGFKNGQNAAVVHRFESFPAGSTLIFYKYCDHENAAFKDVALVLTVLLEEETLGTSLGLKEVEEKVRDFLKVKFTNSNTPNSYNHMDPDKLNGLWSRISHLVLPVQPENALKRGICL
Dickkopf-related protein 1 (Homo sapiens), sequence (O94907 whole entry, looked up): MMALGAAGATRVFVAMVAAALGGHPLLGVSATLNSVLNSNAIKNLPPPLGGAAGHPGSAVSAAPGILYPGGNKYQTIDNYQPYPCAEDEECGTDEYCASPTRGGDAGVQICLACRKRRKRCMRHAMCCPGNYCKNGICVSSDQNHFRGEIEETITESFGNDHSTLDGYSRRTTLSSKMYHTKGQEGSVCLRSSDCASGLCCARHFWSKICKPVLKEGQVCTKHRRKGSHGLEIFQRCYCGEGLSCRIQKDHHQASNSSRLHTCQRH
Follistatin-related protein 3 (Homo sapiens), sequence (O95633 whole entry, looked up): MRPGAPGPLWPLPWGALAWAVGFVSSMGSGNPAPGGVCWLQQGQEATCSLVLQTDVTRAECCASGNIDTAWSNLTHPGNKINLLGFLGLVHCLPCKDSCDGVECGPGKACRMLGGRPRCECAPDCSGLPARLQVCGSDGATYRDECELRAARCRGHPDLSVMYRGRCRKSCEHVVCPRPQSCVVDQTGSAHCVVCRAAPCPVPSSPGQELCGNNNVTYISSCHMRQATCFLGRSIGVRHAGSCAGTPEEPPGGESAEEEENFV
Left-right determination factor 2 (Homo sapiens), sequence (O00292 whole entry, looked up): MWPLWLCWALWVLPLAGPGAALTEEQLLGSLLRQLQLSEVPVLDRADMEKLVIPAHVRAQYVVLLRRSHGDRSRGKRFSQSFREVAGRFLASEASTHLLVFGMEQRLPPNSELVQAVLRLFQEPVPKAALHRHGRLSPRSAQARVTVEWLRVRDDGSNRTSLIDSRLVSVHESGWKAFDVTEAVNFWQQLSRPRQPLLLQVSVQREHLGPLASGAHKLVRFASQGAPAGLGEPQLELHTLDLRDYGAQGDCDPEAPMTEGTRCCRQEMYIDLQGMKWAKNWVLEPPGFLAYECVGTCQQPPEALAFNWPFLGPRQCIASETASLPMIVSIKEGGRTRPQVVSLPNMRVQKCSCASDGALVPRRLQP
Fibroblast growth factor 10 (Homo sapiens), sequence (O15520 whole entry, looked up): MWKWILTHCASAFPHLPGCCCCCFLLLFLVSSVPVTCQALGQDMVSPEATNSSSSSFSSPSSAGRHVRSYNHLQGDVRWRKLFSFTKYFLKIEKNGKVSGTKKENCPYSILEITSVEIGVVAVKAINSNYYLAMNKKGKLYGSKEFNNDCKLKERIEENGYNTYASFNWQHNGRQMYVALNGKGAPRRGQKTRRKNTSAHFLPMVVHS

Row | SMILES | composite z-score [1] | composite z-score [2] | composite z-score [3] | z-score [4] | composite z-score [5] | composite z-score [6] | composite z-score [7] | composite z-score [8] | composite z-score [9] | composite z-score [10] | composite z-score [11] | z-score [12] | composite z-score [13] | composite z-score [14] | composite z-score [15] | composite z-score [16] | composite z-score [17] | composite z-score [18] | composite z-score [19] | composite z-score [20]
1 | C=CCNC(=O)[C@H]1[C@@H]2C(=O)O[C@@H](c3ccccc3)[C@@H](c3ccccc3)N2[C@@H](c2ccc(O)cc2)[C@]12C(=O)N(C(=O)OCCOC)c1ccc(C#CCNC(N)=O)cc12 | 0.867 | 0.297 | 0.537 | 0.481 (inactive) | 0.855 | 1.11 | 0.157 | 0.999 | 0.936 | 0.969 | 0.863 | -0.767 | 1.01 | -0.0456 | 0.143 | 0.0077 | -0.0769 | 0.0989 | 0.585 | 1.07
2 | C#CCN(Cc1ccccc1Br)C(/C=C/c1ccccc1)CO (stereo not given) | -0.877 | -0.23 | 0.326 | -1.03 (inactive) | 0.168 | -0.398 | -0.153 | -0.649 | -0.0455 | 0.904 | -0.413 | -3.49 | -0.362 | -0.669 | -0.423 | -0.16 | 0.0494 | -0.443 | 0.104 | 0.0125
3 | O=C1[C@H]2C=C(Br)[C@H](C[C@@H]2c2ccccc2)[C@@]12CO2 | -0.0067 | -0.217 | -0.261 | 0.723 (inactive) | 0.774 | 0.381 | 0.513 | 0.733 | 0.765 | 0.648 | 0.235 | -3.33 | 1.02 | -0.428 | -0.441 | -0.152 | -0.414 | -0.461 | 0.0974 | 0.0148
4 | CC(=O)N1Cc2ccccc2C[C@@]2(COC(c3ccc(OCCCO)cc3)=N2)C1=O | 1.32 | 1.18 | 1.31 | -1.66 (inactive) | 0.649 | 1.32 | 0.455 | 1.13 | 0.438 | 1.09 | 0.612 | -1.62 | 0.827 | 1.79 | 0.845 | 0.0587 | 0.412 | 0.114 | 1.7 | 1.88
5 | CC(=O)NCCCC[C@@H]1NC(=O)[C@@H]2C[C@H](C(=O)NCCCCN(C)C)[C@H](c3cccc(OCCO)c3)N2C1=O | 1.4 | -0.0978 | 0.529 | 0.805 (inactive) | 0.556 | 0.117 | -0.12 | 0.227 | 0.0332 | -0.609 | -0.426 | 0.471 | -0.419 | 0.017 | 0.0573 | -0.0944 | 0.0048 | -0.0474 | -1.4 | 0.473
6 | CCOC(=O)C[C@H]1[C@H](OC(=O)c2cc3ccccc3oc2=O)[C@@H](NC(=O)Cc2ccc(OC)cc2)c2cc(OCCCO)ccc2N1C(=O)c1ccccc1 | 0.39 | -0.351 | -0.355 | -0.854 (inactive) | 0.458 | 0.0878 | 0.436 | 0.23 | 0.313 | 0.726 | 0.856 | -0.273 | 0.427 | -0.13 | -0.342 | -0.139 | 0.299 | 1.75 | 0.559 | 0.258
7 | COC(=O)[C@@]1(Cc2ccc(OC)cc2)[C@H]2c3cc(C(=O)N4CCCC4)n(Cc4ccsc4Br)c3C[C@H]2CN1C(=O)c1ccccc1 | 0.824 | 0.597 | 1.08 | 2.42 (inactive) | -0.125 | 0.386 | -0.248 | -0.246 | -0.752 | 0.741 | 1.27 | -3.66 | -0.857 | 1.1 | 0.696 | -0.0944 | -0.237 | 1.48 | 0.254 | 0.218
8 | C=C(CCCC)C(=O)CC[C@@H](OC(=O)c1cccnc1)c1ccc(CO)o1 | 1.15 | 0.0013 | -0.269 | 0.08 (inactive) | 1.21 | 0.958 | 0.641 | 0.916 | 0.576 | 1.3 | 0.94 | -1.39 | 0.654 | 0.916 | -1.3 | 0.0003 | -0.0035 | -0.0333 | 0.387 | 0.781
9 | O=C(NCc1ccc(F)cc1)[C@H]1C[C@H]2C(=O)N[C@@H](Cc3ccccc3)C(=O)N2[C@H]1c1ccc(O)cc1 | 1.06 | -0.103 | 0.105 | -0.41 (inactive) | 0.123 | -0.469 | -0.394 | -0.383 | 0.274 | -0.266 | 0.335 | -0.522 | -0.469 | 0.0755 | 0.531 | -0.148 | -0.244 | -0.235 | 0.33 | -0.051
10 | CC(C)C(=C=CC[C@@H](O)c1ccccc1OCCO)CCO | 0.116 | -0.258 | 0.133 | -0.0616 (inactive) | 1.36 | 0.0661 | -0.195 | 0.0893 | 0.326 | 0.434 | -0.79 | -1.49 | 0.156 | 0.084 | -0.21 | -0.0836 | -0.0471 | -0.371 | -0.549 | 0.606
11 | COCCOC(=O)N1C(=O)[C@@]2(c3cc(C#CC4=CCCCC4)ccc31)[C@H](c1ccc(O)cc1)N1[C@H](c3ccccc3)[C@H](c3ccccc3)OC(=O)[C@H]1[C@@H]2C(N)=O | 1.03 | -0.327 | -0.624 | -1.03 (inactive) | 1.17 | 1.12 | 0.584 | 1.16 | 0.639 | 0.155 | 1.19 | -0.696 | 0.63 | 0.624 | 0.0442 | -0.0165 | 0.157 | -0.564 | 0.745 | 1.04
